Screens deposited in PubChem BioAssay by several laboratories.
CYP2C9 inhib: blockers of cytochrome P450 2C9 activity – biochemical, luminescence, ADME assay, primary screen. P11712. CYP2C9 Supersomes, luciferin-H conversion. inhibition, % at 5 µM. hit rate 20% among 96,000;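 active means blocking of liver enzyme CYP2C9 beyond about 50% at 5 µM, limit read from the data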
Target sequence (P11712 whole entry, looked up): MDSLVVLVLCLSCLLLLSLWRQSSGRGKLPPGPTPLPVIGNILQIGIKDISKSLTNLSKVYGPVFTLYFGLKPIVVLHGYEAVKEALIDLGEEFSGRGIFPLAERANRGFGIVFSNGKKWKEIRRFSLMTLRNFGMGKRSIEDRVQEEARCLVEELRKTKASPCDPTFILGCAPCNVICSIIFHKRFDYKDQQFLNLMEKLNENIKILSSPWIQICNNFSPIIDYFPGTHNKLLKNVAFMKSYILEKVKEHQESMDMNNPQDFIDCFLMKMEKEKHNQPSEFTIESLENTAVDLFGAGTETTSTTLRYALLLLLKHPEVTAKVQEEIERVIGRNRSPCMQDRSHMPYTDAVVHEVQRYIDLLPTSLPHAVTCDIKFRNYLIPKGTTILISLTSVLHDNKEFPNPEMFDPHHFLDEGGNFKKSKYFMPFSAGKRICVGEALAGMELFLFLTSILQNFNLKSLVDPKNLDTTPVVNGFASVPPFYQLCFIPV
CYP2C19 activ: human CYP2C19 activators, primary screen, biochemical, luminescence | Cytochrome P450 2C19 (Homo sapiens), P33261 | recombinant CYP2C19, luciferin-H EGE luminescence; hits give high values; 0 = fully inhibited enzyme, 1 = untreated enzyme | activation factor at 5 µM | 96,000 tested, under 10 active | AID 1025, 2008;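 active means activation factor of at least 2 at 5 µM in the primary screen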;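 further: 0 = wells with 2.5 mM tranylcypromine and 1 = vehicle-only wells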
F-actin modifier: modifiers of F-actin cytoskeleton organization, primary screen, imaging, HUVEC, phalloidin staining, high-content imaging | inhibition, % at 2 µM | AID 836, 2007 | hit rate 0.18% among 91,000 | HUVEC TNFa F-actin phalloidin imaging;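 active means inhibition above the batch mean plus 3 SD and confirmed as a hit by visual image inspection, cut at about 30% in these data, passing the limit was not always enough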
E-sel TNF inh: E-selectin induction blockers in HUVEC – imaging, immunofluorescence, high content, primary screen; AID 1246, 2008; hit rate 0.71% among 120,000; inhibition, % at 2 µM; HUVEC TNFa-induced E-selectin immunofluorescence;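 active means inhibition above the batch mean plus 3 SD, and confirmed as a hit on visual image review, cut at about 43% in these data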;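 further: 0% = TNF-stimulated DMSO wells and 100% = unstimulated control wells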
CYP2C9 activ: human CYP2C9 activators, primary screen, biochemical, luminescence; hit rate 1.4% among 96,000; AID 1024, 2008; activation factor at 5 µM; recombinant CYP2C9, luciferin-H conversion; hits give high values; factor 1 = untreated enzyme, 0 = blocked;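 active means activation factor of 2 or more for CYP2C9 at a 5 µM dose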;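 further: 0 = sulfaphenazole-blocked wells and 1 = vehicle-only wells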
CYP2C19 inhib: blockers of cytochrome P450 2C19 activity – biochemical, luminescence, ADME assay, primary screen; P33261; CYP2C19 Supersomes, luciferin-H EGE luminescence, 30 min; inhibition, % at 5 µM; hit rate 21% among 96,000; AID 778, 2007;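 active means CYP2C19 inhibition above a set limit at 5 µM in the primary screen, cut at about 50% in these data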;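 further: plate controls were negative control wells for no effect and 2.5 mM tranylcypromine positive control for full effect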
* hit, by the source's call. Rows were chosen to be rich in hits. Some 22% of all compounds tested hit in one or more screens of this group.

`CCOC(=O)c1c(NC(=O)CN2CCCCC2)sc2c1CCN(C(=O)OCC)C2` gave CYP2C9 inhib 47, CYP2C19 activ 0.3, F-actin modifier -6, CYP2C9 activ 0.5 and CYP2C19 inhib 65*.
Screening CCCc1cc(=O)oc2cc(Oc3ncccn3)ccc12 returned CYP2C9 inhib 37, CYP2C19 activ 0.1, E-sel TNF inh -37, CYP2C9 activ 0.6 and CYP2C19 inhib 88*.
`COc1ccccc1NC(=O)C(C)NS(=O)(=O)c1ccc(F)cc1` (configuration not stated) gave CYP2C9 inhib -205, CYP2C19 activ 0.5, F-actin modifier -33, E-sel TNF inh -11, CYP2C9 activ 3* and CYP2C19 inhib 53*.
`Cc1ccc(CCN2CC(C(=O)NCc3cccnc3)CC2=O)cc1` (configuration not stated) gave F-actin modifier 14 and E-sel TNF inh -6.
For CCOC(=O)c1cc(-c2ccccc2)sc1N the results were F-actin modifier 2 and E-sel TNF inh -2.
For COc1ccc(-c2oc(NC(=O)CSc3nncn3C)c(C#N)c2-c2ccc(OC)cc2)cc1 the results were CYP2C9 inhib 58*, CYP2C19 activ 0.6, F-actin modifier -22, CYP2C9 activ 0.4 and CYP2C19 inhib 39.
Cc1ccc(N(CC(=O)NCc2ccncc2)S(C)(=O)=O)cc1 was read as F-actin modifier 4 and E-sel TNF inh -36.
`COc1ccc(-c2cn3cccnc3n2)cc1NC(=O)c1cc(OC)c(OC)c(OC)c1` gave E-sel TNF inh -2.
`Cc1ccc(S(=O)(=O)Oc2ccc(/C=C(/NC(=O)c3ccccc3)C(=O)Nc3ccccc3)cc2)cc1` gave CYP2C9 inhib 59*, CYP2C19 activ 0.7, F-actin modifier -9, E-sel TNF inh -11, CYP2C9 activ 0.4 and CYP2C19 inhib 33.
For Cc1ccc(NC(=O)C(=O)NC(C)C2COc3ccccc3O2)cc1 (configuration not stated) the results were CYP2C9 inhib -2, CYP2C19 activ 0.9, F-actin modifier -19, E-sel TNF inh -12, CYP2C9 activ 1 and CYP2C19 inhib 5.
For COc1ccc(-c2nnn(CC(=O)N(Cc3ccccc3Cl)C(C(=O)NCC3CCCO3)c3ccco3)n2)cc1 (configuration not stated) the results were CYP2C9 inhib 43, CYP2C19 activ 0.9, F-actin modifier -8, E-sel TNF inh 10, CYP2C9 activ 0.6 and CYP2C19 inhib 7.
Screening CCC(c1nnc(SCc2nc3ccccc3s2)n1Cc1ccccc1)N(C)C (configuration not stated) returned CYP2C9 inhib 74*, CYP2C19 activ 0.2, F-actin modifier 18, CYP2C9 activ 0.3 and CYP2C19 inhib 81*.
`Cc1occc1-c1nnc(SCC(=O)c2ccc(F)cc2)n1Cc1ccco1` gave CYP2C9 inhib 60*, CYP2C19 activ 0.8, F-actin modifier 4, E-sel TNF inh 4, CYP2C9 activ 0.4 and CYP2C19 inhib 16.
Cc1ccc(N(CC(=O)Nc2ccc3c(c2)OCCO3)S(=O)(=O)c2c(C)n[nH]c2C)cc1 was read as CYP2C9 inhib 74*, CYP2C19 activ 0.4, F-actin modifier -2, CYP2C9 activ 0.3 and CYP2C19 inhib 62*.
For Fc1cccc(F)c1-n1c(CN2CCOCC2)csc1=S the results were E-sel TNF inh -18.
`COc1ccc(CNC(=O)c2csnn2)cc1` gave CYP2C9 inhib 4, CYP2C19 activ 0.5, F-actin modifier -2, CYP2C9 activ 1 and CYP2C19 inhib 52*.
For CC1(C)CC(=O)C2=C(C1)OC(N)=C(C#N)C2c1ccc(OC(=O)N2CCOCC2)cc1 (configuration not stated) the results were CYP2C9 inhib 60*, CYP2C19 activ 0.7, F-actin modifier -7, CYP2C9 activ 0.4 and CYP2C19 inhib 32.
`O=C(NCCNc1ccc([N+](=O)[O-])cc1)c1cccc(Br)c1` gave E-sel TNF inh 6.
Screening O=S(=O)(NCC1CCCO1)c1ccc2c(c1)OCCO2 (configuration not stated) returned CYP2C9 inhib -3, CYP2C19 activ 0.6, F-actin modifier 5, E-sel TNF inh 8, CYP2C9 activ 1 and CYP2C19 inhib 44.
For COc1cccc(Nc2nc(C)cc(C)c2C#N)c1 the results were F-actin modifier 2 and E-sel TNF inh -7.
Screening CO/N=C/c1cc([N+](=O)[O-])ccc1Sc1ccc(C)cc1 returned CYP2C9 inhib 64*, CYP2C19 activ 0.4, F-actin modifier 6, CYP2C9 activ 0.4 and CYP2C19 inhib 65*.
COc1ccc2c(CN(C)c3ccccc3)cc(=O)oc2c1 was read as CYP2C9 inhib 36, CYP2C19 activ 0, F-actin modifier -17, E-sel TNF inh 0, CYP2C9 activ 0.6 and CYP2C19 inhib 97*.
Cc1ccc(-c2cc(C(=O)N3CCN(c4ncccn4)CC3)c3ccccc3n2)cc1 was read as CYP2C9 inhib 98*, CYP2C19 activ 0.1, F-actin modifier 6, E-sel TNF inh -27, CYP2C9 activ 0 and CYP2C19 inhib 94*.
`CCCn1cc(S(=O)(=O)CC(=O)Nc2ccc(OC)cc2OC)c2ccccc21` gave F-actin modifier 2 and E-sel TNF inh 18.
`c1ccc(CCn2nnnc2C(c2cccs2)N2CCOCC2)cc1` (configuration not stated) gave CYP2C9 inhib -5, CYP2C19 activ 0.7, CYP2C9 activ 1 and CYP2C19 inhib 27.
For CC(Oc1ccccc1)C(=O)Nc1nc2c(s1)C(=O)CC(C)(C)C2 (configuration not stated) the results were CYP2C9 inhib 61*, CYP2C19 activ 0.4, F-actin modifier 0, CYP2C9 activ 0.4 and CYP2C19 inhib 57*.
For O=C(CSc1nnc(-c2ccco2)n1CC1CCCO1)NC1CCCC1 (configuration not stated) the results were CYP2C9 inhib -23, CYP2C19 activ 0.5, F-actin modifier -4, E-sel TNF inh -5, CYP2C9 activ 1.2 and CYP2C19 inhib 54*.
`CCc1nnc(NC(=O)CSc2nnc(-c3ccccc3O)n2-c2ccc(C)cc2C)s1` gave CYP2C9 inhib 38, CYP2C19 activ 0.9, F-actin modifier 8, E-sel TNF inh 1, CYP2C9 activ 0.6 and CYP2C19 inhib 11.
Cc1ccc2cc3cc(C(=O)N4CCCCC4C)oc3nc2c1 (configuration not stated) was read as CYP2C9 inhib -57, CYP2C19 activ 0.9, F-actin modifier -4, CYP2C9 activ 1.6 and CYP2C19 inhib 6.
